Drawing on PubChem BioAssay (EPA / NIEHS), this text covers outcome and AC50 for eight compounds.

Results filed as inconclusive are left out. The source made the active and inactive calls. How the source made its calls, unless noted: active means hit-call score of the fitted dose curve at least 0.9, where 1 is the maximum; inactive means score below 0.9.

Assay [1] concerns the target Retinoic acid receptor RXR-alpha (Homo sapiens) (UniProt P19793). Nature of the assay: OT_NURR1_NURR1RXRa_0480: Odyssey Thera (OT) 8-hour HEK293T Protein Complementation Assay for Nurr1/retinoid X receptor (RXR) (AID 2283385; active means hit-call score of the fitted dose curve at least 0.9, where 1 is the maximum). The procedure, abridged: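 8 h compound exposure, HEK293T; Nurr1/RXRα fragment complementation; fluorescence intensity; positive fitting direction vs DMSO baseline.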

For assay [2] the target is unchanged. Nature of the assay: OT_NURR1_NURR1RXRa_1440: Odyssey Thera (OT) 24-hour HEK293T Protein Complementation Assay for Nurr1/retinoid X receptor (RXR) (AID 2283386; active means hit-call score of the fitted dose curve at least 0.9, where 1 is the maximum). The procedure, abridged: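 Interaction of Nurr1 with RXRα brings fused reporter fragments together in human HEK293T cells, restoring a functional reporter. Fluorescence intensity is measured 24 h after chemical treatment, and values are analysed in the positive direction against DMSO.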

The target of assay [3] is Peroxisome proliferator-activated receptor gamma (Homo sapiens) (UniProt P37231). Nature of the assay: OT_PPARg_PPARgSRC1_0480: Odyssey Thera (OT) 8-hour Protein-Complementation Assay for Peroxisome Proliferator-activated Receptor Gamma / SRC-1 Co-activator (AID 2283387; active means hit-call score of the fitted dose curve at least 0.9, where 1 is the maximum;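 further: nuclear to cytoplasmic split Venus YFP fluorescence ratio reporting PPARg SRC-1 interaction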). The procedure, abridged: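 Read-out: 488 nm N/C fluorescence ratio from complemented Venus YFP fragments, ≥350 cells per image, gain-of-signal fitted against DMSO baseline. Fusions of PPARg/SRC-1 with IFP1/IFP2 expressed transiently in HEK293T; compounds applied 8 h.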

For assay [4] the target is unchanged. The assay can be described thus: OT_PPARg_PPARgSRC1_1440: Odyssey Thera (OT) 24-hour Protein-Complementation Assay for Peroxisome Proliferator-activated Receptor Gamma/ SRC-1 Co-activator (AID 2283388; active means hit-call score of the fitted dose curve at least 0.9, where 1 is the maximum;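 further: nuclear to cytoplasmic ratio of reconstituted Venus YFP fluorescence in fixed imaged cells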). The method in brief:
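Cells carrying the PPARg/SRC-1 fragment-complementation reporter receive compound for 24 hours, are fixed and counterstained with Draq5, then imaged. Increased nuclear relative to cytoplasmic YFP fluorescence above DMSO baseline indicates binding activity.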

The nature of assay [5]: CEETOX_H295R_CORTIC: CeeTox H295R High-throughput Steroidogenesis Assay for Corticosterone (CORTIC) (AID 2283437).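 Further: corticosterone secreted into medium quantified by mass spectrometry.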 The conditions noted are these: actives raise or lower the signal. The procedure, abridged: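 H295R adrenal cells prestimulated 48 hours with 10 uM forskolin, then exposed 48 hours to chemical in 0.1% DMSO. Corticosterone in medium measured by HPLC-MS/MS after MTBE extraction; MTT viability in the same wells; bidirectional fit versus DMSO.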

Assay [6] can be described thus: CEETOX_H295R_CORTISOL: CeeTox H295R High-throughput Steroidogenesis Assay for Cortisol (AID 2283438).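 Further: cortisol secreted into medium quantified by LC-MS/MS.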 The conditions noted are these: actives raise or lower the signal. The procedure, abridged:
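Forskolin 10 uM 48 h prestim → test cmpd in DMSO (0.1% final) 48 h → medium MTBE-extracted → LC-MS/MS cortisol vs 7-pt std curve. Gain/loss of signal fitted vs DMSO. MTT viability in same wells.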

Assay [7] can be described thus: CEETOX_H295R_DOC: CeeTox H295R High-throughput Steroidogenesis Assay for DOC (AID 2283439). The conditions noted are these: actives raise or lower the signal. The method in brief:
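Readout: 11-deoxycorticosterone in culture medium by reverse-phase C18 HPLC with ESI+ tandem MS after MTBE extraction. Cells: H295R, forskolin-primed (10 uM, 48 h), chemical-treated 48 h; DMSO 0.1% final. Activity fitted bidirectionally versus DMSO.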

Assay [8] can be described thus: CEETOX_H295R_PROG: CeeTox H295R High-throughput Steroidogenesis Assay for Progesterone (PROG) (AID 2283442). The note with it: actives raise or lower the signal. The method in brief: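 Measured analyte is progesterone secreted by H295R cells at 48 h of chemical treatment, following 10 uM forskolin priming. Quantitation used HPLC-MS/MS against a 7-point standard curve; cytotoxicity was checked by MTT absorbance.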

Read-out in assay [9]: Tumor necrosis factor receptor superfamily member 6 (Homo sapiens) (UniProt P25445)
The assay can be described thus: LTEA_HepaRG_FAS: Life Technologies and Expression Analysis (LTEA) Assay for Fas cell surface death receptor (FAS) using HepaRG (AID 2283447). The conditions noted are these: mRNA level, 48 h; actives raise or lower the signal. The method in brief: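 Differentiated HepaRG cells in serum-free induction medium were exposed 48 h to 8 half-log concentrations up to 100 uM in 0.5% DMSO, in duplicate. FAS mRNA was measured by qRT-PCR normalised to ACTB, GAPDH and POLR2A; bidirectional fit versus DMSO.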

Read-out in assay [10]: Fatty acid synthase (Homo sapiens) (UniProt P49327)
The assay can be described thus: LTEA_HepaRG_FASN: Life Technologies and Expression Analysis (LTEA) Assay for Fatty Acid Synthase (FASN) using HepaRG (AID 2283448).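 On AC50: differentiated human HepaRG liver cells in serum-free induction medium.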 The note with it: mRNA level, 48 h; actives raise or lower the signal. The procedure, abridged:
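FASN expression changes, up or down relative to 0.5% DMSO, were measured by qRT-PCR in human HepaRG cells after 48 h treatment with chemicals at eight concentrations (half-log steps from 100 uM).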

Read-out in assay [11]: Cyclin D2 (CCND2), CCND2 (gene 894)
The assay can be described thus: LTEA_HepaRG_CCND2: Life Technologies and Expression Analysis (LTEA) Assay for Cyclin D2 (CCND2) using HepaRG (AID 2283449).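 Further: CCND2 transcript measured by TaqMan qRT-PCR and normalised to three housekeeping genes.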 The note with it: mRNA level, 48 h; actives raise or lower the signal. The procedure, abridged: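 Chemicals in 0.5% DMSO, eight half-log concentrations from 100 uM top, were applied in duplicate for 48 h to human HepaRG cells in serum-free induction medium. CCND2 mRNA by TaqMan qRT-PCR, normalised to ACTB/GAPDH/POLR2A; bidirectional fit versus DMSO.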

Read-out in assay [12]: Cyclin Dependent Kinase Inhibitor 1A (CDKN1A), CDKN1A (gene 1026)
Nature of the assay: LTEA_HepaRG_CDKN1A: Life Technologies and Expression Analysis (LTEA) Assay for Cyclin Dependent Kinase Inhibitor 1A (CDKN1A) using HepaRG (AID 2283450). The conditions noted are these: mRNA level, 48 h; actives raise or lower the signal. The procedure, abridged: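 Gain or loss of CDKN1A transcript is scored by bidirectional fitting against 0.5% DMSO vehicle. Human HepaRG cultures receive chemicals for 48 h across an 8-point series peaking at 100 uM; expression comes from qRT-PCR.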

Read-out in assay [13]: catalase (CAT), CAT (gene 847)
Nature of the assay: LTEA_HepaRG_CAT: Life Technologies and Expression Analysis (LTEA) Assay for catalase (CAT) using HepaRG (AID 2283452). The note with it: mRNA level, 48 h; actives raise or lower the signal. The method in brief: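 HepaRG cells in serum-free induction medium, 0.5% DMSO vehicle, exposed 48 h in duplicate over 8 half-log concentrations from 100 uM. CAT mRNA measured by qRT-PCR, normalized to ACTB, GAPDH, POLR2A; bidirectional fit versus DMSO.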

Read-out in assay [14]: flavin-containing dimethylaniline monooxygenases 3 (FMO3), FMO3 (gene 2328)
Nature of the assay: LTEA_HepaRG_FMO3: Life Technologies and Expression Analysis (LTEA) Assay for flavin-containing dimethylaniline monooxygenases 3 (FMO3) using HepaRG (AID 2283453).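 On AC50: differentiated human HepaRG liver cells in serum-free induction medium.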 The note with it: mRNA level, 48 h; actives raise or lower the signal. The method in brief:
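Differentiated HepaRG cells in serum-free induction medium, exposed 48 h in duplicate to 8 half-log concentrations up to 100 uM in 0.5% DMSO. FMO3 mRNA by qRT-PCR, normalized to ACTB, GAPDH, POLR2A; bidirectional fit vs DMSO.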

Read-out in assay [15]: Cytochrome P450 (CYP1A1), CYP1A1 (gene 1543)
Nature of the assay: LTEA_HepaRG_CYP1A1: Life Technologies and Expression Analysis (LTEA) Assay for Cytochrome P450 (CYP1A1) using HepaRG (AID 2283454). The note with it: mRNA level, 48 h; actives raise or lower the signal. The method in brief: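 Using HepaRG cultures with 0.5% DMSO as vehicle, eight-concentration exposures (max 100 uM) lasted 48 h. Transcript levels were measured by TaqMan qRT-PCR and normalized to ACTB, GAPDH and POLR2A.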

Read-out in assay [16]: CFLAR gene, CFLAR (gene 8837)
The assay can be described thus: LTEA_HepaRG_CFLAR: Life Technologies and Expression Analysis (LTEA) Assay for CFLAR gene using HepaRG (AID 2283455). The note with it: mRNA level, 48 h; actives raise or lower the signal. The procedure, abridged:
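Differentiated HepaRG cells in serum-free induction medium were exposed 48 h in duplicate to eight half-log concentrations up to 100 uM in 0.5% DMSO; mRNA measured by TaqMan qRT-PCR, normalized to ACTB, GAPDH, POLR2A; bidirectional fitting versus DMSO.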

Read-out in assay [17]: Cyclin D1 (CCND1), CCND1 (gene 595)
Nature of the assay: LTEA_HepaRG_CCND1: Life Technologies and Expression Analysis (LTEA) Assay for Cyclin D1 (CCND1) using HepaRG (AID 2283451). The conditions noted are these: mRNA level, 48 h; actives raise or lower the signal. The procedure, abridged: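 Expression change is measured by qRT-PCR in HepaRG cells after 48 h treatment across eight concentrations topping at 100 uM, with duplicate wells and DMSO (0.5%) serving as baseline for bidirectional fitting.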

The target of assay [18] is Bile acid receptor (Homo sapiens) (UniProt Q96RI1). Nature of the assay: OT_FXR_FXRSRC1_1440: Odyssey Thera (OT) 24-hour HEK293T Protein-Complementation Assay for Farnesoid X receptor/SRC-1 Co-activator (AID 2283384; active means hit-call score of the fitted dose curve at least 0.9, where 1 is the maximum). The procedure, abridged:
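Compounds are applied to human kidney HEK293T cells expressing bait and prey fused to reporter protein fragments; after 24 h, reconstituted reporter fluorescence is measured. Activity is fitted as signal gain over DMSO.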

Sequence of Peroxisome proliferator-activated receptor gamma (Homo sapiens) (P37231 whole entry, looked up, the tested form may be a part): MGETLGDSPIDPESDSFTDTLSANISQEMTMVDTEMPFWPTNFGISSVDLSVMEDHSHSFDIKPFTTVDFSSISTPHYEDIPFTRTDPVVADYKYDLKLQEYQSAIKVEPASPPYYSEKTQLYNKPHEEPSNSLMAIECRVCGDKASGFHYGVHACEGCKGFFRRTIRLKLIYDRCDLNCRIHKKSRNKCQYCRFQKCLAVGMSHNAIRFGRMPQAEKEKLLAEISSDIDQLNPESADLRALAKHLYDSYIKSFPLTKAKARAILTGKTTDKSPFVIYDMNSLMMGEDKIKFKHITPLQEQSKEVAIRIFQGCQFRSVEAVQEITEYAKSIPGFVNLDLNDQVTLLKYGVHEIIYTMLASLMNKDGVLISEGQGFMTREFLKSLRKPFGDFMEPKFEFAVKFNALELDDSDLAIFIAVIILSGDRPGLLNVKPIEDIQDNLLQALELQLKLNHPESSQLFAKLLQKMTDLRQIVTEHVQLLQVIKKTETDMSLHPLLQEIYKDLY
Sequence of Fatty acid synthase (Homo sapiens) (P49327 whole entry, looked up): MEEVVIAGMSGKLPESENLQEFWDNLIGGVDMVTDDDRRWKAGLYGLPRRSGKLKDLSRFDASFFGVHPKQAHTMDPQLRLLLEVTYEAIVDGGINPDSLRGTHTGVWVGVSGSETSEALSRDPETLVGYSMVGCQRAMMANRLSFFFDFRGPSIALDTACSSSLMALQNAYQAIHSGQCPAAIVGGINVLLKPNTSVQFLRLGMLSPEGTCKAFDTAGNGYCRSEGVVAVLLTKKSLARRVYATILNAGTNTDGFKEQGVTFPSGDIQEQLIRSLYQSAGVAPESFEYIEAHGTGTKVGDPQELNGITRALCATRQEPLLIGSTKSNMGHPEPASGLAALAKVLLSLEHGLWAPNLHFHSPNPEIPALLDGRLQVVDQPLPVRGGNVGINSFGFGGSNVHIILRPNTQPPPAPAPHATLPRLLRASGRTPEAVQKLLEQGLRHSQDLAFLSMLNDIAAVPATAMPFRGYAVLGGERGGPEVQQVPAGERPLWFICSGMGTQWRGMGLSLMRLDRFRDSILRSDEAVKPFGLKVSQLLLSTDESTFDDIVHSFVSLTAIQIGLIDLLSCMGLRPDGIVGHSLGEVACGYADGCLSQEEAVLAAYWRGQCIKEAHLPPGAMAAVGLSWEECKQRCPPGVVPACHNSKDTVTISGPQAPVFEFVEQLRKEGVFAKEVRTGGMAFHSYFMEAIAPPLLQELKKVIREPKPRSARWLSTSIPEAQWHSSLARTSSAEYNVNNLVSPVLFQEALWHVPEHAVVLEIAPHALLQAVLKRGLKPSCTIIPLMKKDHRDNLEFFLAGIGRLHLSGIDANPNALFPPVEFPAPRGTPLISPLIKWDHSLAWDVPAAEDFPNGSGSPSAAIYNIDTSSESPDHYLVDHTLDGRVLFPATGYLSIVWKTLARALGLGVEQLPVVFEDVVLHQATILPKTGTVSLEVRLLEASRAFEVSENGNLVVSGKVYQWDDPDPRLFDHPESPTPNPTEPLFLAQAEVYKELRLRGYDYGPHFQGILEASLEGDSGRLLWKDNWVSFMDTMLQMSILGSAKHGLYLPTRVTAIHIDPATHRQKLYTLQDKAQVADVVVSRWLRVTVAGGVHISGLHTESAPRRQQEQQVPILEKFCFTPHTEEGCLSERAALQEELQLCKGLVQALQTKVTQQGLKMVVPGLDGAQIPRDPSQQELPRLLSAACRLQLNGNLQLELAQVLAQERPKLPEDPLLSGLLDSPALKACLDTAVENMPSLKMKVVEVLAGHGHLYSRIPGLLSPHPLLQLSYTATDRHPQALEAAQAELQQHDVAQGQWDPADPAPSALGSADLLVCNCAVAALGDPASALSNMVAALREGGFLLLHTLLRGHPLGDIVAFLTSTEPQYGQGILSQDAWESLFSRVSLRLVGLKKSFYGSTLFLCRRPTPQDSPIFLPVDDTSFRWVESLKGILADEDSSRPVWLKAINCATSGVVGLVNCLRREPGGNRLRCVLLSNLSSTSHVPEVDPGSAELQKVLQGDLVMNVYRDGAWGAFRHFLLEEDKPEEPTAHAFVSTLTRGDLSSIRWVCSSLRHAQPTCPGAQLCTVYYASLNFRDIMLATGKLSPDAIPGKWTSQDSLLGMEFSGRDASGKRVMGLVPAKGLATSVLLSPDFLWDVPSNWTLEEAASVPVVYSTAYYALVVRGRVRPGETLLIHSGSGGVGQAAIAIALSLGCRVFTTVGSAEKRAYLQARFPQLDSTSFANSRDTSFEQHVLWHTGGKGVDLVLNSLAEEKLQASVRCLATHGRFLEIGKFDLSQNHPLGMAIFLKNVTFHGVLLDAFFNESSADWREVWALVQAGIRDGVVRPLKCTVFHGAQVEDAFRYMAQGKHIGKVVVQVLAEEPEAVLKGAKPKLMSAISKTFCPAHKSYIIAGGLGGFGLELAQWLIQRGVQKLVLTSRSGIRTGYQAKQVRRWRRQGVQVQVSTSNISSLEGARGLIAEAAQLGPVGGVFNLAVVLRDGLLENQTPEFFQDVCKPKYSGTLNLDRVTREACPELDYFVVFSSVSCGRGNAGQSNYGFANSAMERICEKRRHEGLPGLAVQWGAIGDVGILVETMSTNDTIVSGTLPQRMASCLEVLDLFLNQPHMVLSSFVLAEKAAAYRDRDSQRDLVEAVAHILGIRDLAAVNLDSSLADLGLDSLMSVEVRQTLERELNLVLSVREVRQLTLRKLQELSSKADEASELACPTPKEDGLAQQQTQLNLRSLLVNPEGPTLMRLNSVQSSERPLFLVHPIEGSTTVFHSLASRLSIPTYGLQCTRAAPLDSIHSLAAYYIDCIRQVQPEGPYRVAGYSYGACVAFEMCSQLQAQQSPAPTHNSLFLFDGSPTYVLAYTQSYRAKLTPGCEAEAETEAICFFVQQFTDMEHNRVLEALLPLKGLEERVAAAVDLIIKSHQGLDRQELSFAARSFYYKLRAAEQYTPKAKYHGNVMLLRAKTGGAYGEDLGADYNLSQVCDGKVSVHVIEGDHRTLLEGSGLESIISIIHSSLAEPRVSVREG
Sequence of Retinoic acid receptor RXR-alpha (Homo sapiens) (P19793 whole entry, looked up, the tested form may be a part): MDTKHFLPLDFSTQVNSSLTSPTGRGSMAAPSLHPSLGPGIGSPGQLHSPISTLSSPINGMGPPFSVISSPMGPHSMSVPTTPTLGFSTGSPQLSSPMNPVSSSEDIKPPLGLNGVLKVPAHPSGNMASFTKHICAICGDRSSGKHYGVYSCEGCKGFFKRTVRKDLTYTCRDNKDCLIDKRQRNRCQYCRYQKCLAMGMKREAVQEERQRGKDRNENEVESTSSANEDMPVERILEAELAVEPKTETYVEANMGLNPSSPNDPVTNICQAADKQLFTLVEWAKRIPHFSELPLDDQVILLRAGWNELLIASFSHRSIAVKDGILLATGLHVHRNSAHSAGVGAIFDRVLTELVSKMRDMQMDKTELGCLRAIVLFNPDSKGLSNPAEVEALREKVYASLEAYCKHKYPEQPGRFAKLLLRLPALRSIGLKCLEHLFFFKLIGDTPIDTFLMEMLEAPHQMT
Sequence of Bile acid receptor (Homo sapiens) (Q96RI1 whole entry, looked up, the tested form may be a part): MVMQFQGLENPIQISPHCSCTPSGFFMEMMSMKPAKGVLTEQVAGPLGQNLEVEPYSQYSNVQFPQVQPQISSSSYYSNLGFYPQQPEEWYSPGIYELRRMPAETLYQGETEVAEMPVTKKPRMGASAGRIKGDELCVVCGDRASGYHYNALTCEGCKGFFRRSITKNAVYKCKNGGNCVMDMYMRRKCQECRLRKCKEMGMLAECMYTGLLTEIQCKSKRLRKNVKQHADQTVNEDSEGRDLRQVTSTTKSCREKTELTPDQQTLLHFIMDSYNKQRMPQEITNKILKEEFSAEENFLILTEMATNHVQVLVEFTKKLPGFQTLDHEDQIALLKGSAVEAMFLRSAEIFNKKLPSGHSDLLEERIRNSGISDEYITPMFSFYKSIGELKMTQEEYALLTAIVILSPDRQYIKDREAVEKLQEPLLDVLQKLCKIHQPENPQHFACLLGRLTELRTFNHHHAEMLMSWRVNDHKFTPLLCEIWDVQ

`CCCCCCCC[Si](OCC)(OCC)OCC`: the outcome in assay [1], in [2], in assay [3], in assay [4], in [5] and in [6] was inactive. Besides, the outcome in assay [7], in assay [8], in [9], in assay [10], in assay [11] and in [12] was inactive. Moreover, the compound was classed as inactive in assay [13], in assay [14], in [15] and in assay [16].

Turning to `c1ccc2n[nH]nc2c1`, the result in assay [1], in assay [2], in assay [3], in assay [4], in [9] and in [10] was inactive. Further, the compound was classed as inactive in assay [11], in assay [13], in assay [14], in [15] and in assay [16].

For `CC(C)(O)c1ccc(CNC(=O)c2cccnc2Oc2ccc3nonc3c2)cc1`, the compound was called inactive in assay [1], in assay [3], in [4], in assay [9], in [10] and in [11]. Also, the result in assay [12], in assay [17], in [13], in assay [14] and in [16] was inactive. Besides, the AC50 in assay [15] is 34.7 µM (active).

`O=c1[nH]sc2ccccc12`: the result in assay [3], in assay [4], in [9], in [10], in [12] and in [17] was inactive. In addition, the result in [13], in assay [14] and in [16] was inactive. The AC50 in assay [15] was 64.5 µM (active).

On to `CCOC(=O)O[C@H](C)OC(=O)c1ccc2c(c1)cc(C(=O)NC1CCN(C(C)C)CC1)n2Cc1cc(-c2ccc(Cl)s2)on1`, for which the half-maximal activity concentration (AC50) is 74.9 µM (active) in assay [18] and 65.2 µM (active) in [15]. The call in assay [3], in assay [4], in assay [9], in [10], in [11] and in assay [13] was inactive. For the same compound, the compound was classed as inactive in assay [14] and in assay [16].

Consider `CCCCCCCCCC(=O)O`, for which the compound was called inactive in assay [1], in [2], in assay [4], in assay [9], in assay [10] and in [11]. In addition, the call in [12], in assay [17], in assay [13], in [14] and in [16] was inactive. In addition, the half-maximal activity concentration (AC50) in assay [15] was 70.9 µM (active).

Consider `CCCCCc1ccc(N)cc1`, for which the outcome in assay [1], in [2], in assay [3], in assay [4], in [9] and in [10] was inactive. Also, the result in assay [11], in [13], in [14] and in assay [16] was inactive. In assay [15], the half-maximal activity concentration (AC50) is 28.8 µM (active).

For the compound `CN(C[C@@H](CC[N+]12CCC(C3CCCCC3)(CC1)CC2)c1ccc(Cl)c(Cl)c1)C(=O)c1cc(C(F)(F)F)cc(C(F)(F)F)c1`, the concentration at half-maximal activity (AC50) was 78.1 µM (active) in assay [18]; 93.8 µM (active) in assay [9]; 13 µM (active) in assay [10]; 17.5 µM (active) in assay [13]; 50 µM (active) in assay [14]; 14.9 µM (active) in assay [15]. In addition, the half-maximal activity concentration (AC50) in assay [16] is 50 µM (active). Moreover, the outcome in assay [3], in assay [4], in [11] and in [12] was inactive.

As a reminder, the AC50 is the midpoint of the concentration-response curve, whichever way the signal moves.
